A number with no mark means an inactive call. Records with an inconclusive call do not appear. Entries that show only a call come without a potency. The source made the active and inactive calls. Calls follow the shape of the dose curve; as a rule, active = well fitted curve in the direction sought with a large enough effect; inconclusive = small, poorly fitted or top-dose-only effect, or another doubt; inactive = no such curve, though single readings can be large; an effect the other way counts as inactive or inconclusive.
What was measured:
[1] = target: Glutathione peroxidase 1 (Homo sapiens) (UniProt P07203); assay: Primary qHTS Assay for Inhibitors of Recombinant Selenoprotein Glutathione Peroxidase 1 (GPX1) (AID 1845191); also: nearly all actives have a fitted effect of over 65% in size
Chain of Glutathione peroxidase 1 (Homo sapiens) (P07203 whole entry, looked up): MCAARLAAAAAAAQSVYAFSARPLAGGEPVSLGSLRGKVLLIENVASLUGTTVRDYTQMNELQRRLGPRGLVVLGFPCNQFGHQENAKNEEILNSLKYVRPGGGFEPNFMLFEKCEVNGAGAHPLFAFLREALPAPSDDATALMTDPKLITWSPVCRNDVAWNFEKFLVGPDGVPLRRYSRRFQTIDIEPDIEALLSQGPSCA
Procedure, shortened: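 10 nM GPX1 + cpd, 30 min RT; start w/ 1 mM GSH, 0.5 mM cumene hydroperoxide, 0.5 mM NADPH, 100 nM GR, 0.01% BSA; buffer 50 mM Tris-HCl pH 7.5, 2 mM EDTA, 150 mM NaCl; Fl 340/450, 0 & 15 min.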

[2] = target: Phospholipid hydroperoxide glutathione peroxidase GPX4 (Homo sapiens) (UniProt P36969); assay: Primary qHTS Assay for Inhibitors of Recombinant Selenoprotein Glutathione Peroxidase 4 (GPX4) (AID 1845192); also: nearly all actives have a fitted effect of over 65% in size; as to activity change, negative = inhibition: series mostly up to about 50 µM
Chain of Phospholipid hydroperoxide glutathione peroxidase GPX4 (Homo sapiens) (P36969 whole entry, looked up): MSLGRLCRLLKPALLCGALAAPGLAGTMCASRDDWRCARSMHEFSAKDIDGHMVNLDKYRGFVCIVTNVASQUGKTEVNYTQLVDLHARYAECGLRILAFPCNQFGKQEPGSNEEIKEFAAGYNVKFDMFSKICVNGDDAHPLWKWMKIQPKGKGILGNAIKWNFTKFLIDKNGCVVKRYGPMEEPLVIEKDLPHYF
Procedure, shortened: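 NADPH consumption, followed by fluorescence at 340/450 nm between 0 and 15 min, reports GPX4 activity via coupled glutathione reductase (100 nM). Enzyme 200 nM was pre-exposed to compound 30 min; 0.5 mM cumene hydroperoxide and 1 mM GSH served as substrates.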

[3] = target: Luciferin 4-monooxygenase (Photinus pyralis) (UniProt P08659); assay: Primary firefly luciferase (FLuc) qHTS assay for identification of artifact compounds. (AID 1845220); also: nearly all actives have a fitted effect of over 60% in size; also: potency is read from the fitted curve at half-maximal effect; as to activity change, negative = inhibition: series mostly up to about 54 µM
Procedure, shortened: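 FLuc 10 nM; luciferin 10 uM; ATP 10 uM; Tris-acetate pH 7.6, Mg-acetate 10 mM; 15 min RT preincubation; 5 min reaction; luminescence.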

[4] = Primary fluorescence-based thiol-reactive (MSTI) qHTS assay for identification of artifact compounds. (AID 1845221); also: nearly all actives have a fitted effect of over 65% in size; also: potency is read from the fitted curve at half-maximal effect;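 as to activity change, negative = thiol reactive: series mostly up to about 54 µM; thiol-reactive compounds lower the probe fluorescence signal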
Procedure, shortened: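 Compounds were incubated 1 h at room temperature in the dark with the MSTI probe (4 uM) in PBS pH 7.4, 2% DMSO. Signals were normalized between Acetyl-MSTI and MSTI.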

SMILES	Potency [1]	Potency [2]	Potency [3]	Potency [4]	outcome [3]	activity change, negative = thiol reactive [4]	outcome [1]	activity change, negative = inhibition [2]
C=C(CC/C=C(\C)C(=O)O)C1(O)CC=C(C)CC1 (stereo unspecified)	inactive	inactive	inactive	inactive				
O=C(/C=C/c1ccc(O)cc1)O[C@H]1[C@H](OC2CCCCC2O)O[C@H](CO)[C@@H](O)[C@@H]1O (stereo partly specified)	inactive	inactive	inactive	4.12 µM (active)				
COc1cc([C@H]2OC[C@](O)(Cc3ccc(O[C@@H]4O[C@H](CO)[C@@H](O)[C@H](O)[C@H]4O)c(OC)c3)[C@@H]2CO)ccc1O	inactive	inactive	inactive	inactive				
C[C@@H](c1ccccc1)N(C(N)=NC#N)c1cccc2ncccc12	inactive	inactive	inactive	inactive				
CC(=O)OCC1OC(O[C@H]2CC[C@]34C[C@]35CC(O)[C@]3(C)[C@@H]([C@H](C)CC/C=C(\C)C(=O)O)C(O)C[C@@]3(C)C5CC[C@H]4C2(C)C)C(O)C(O)C1OC1OCC(O)C(O)C1O (stereo partly specified)	inactive	inactive			inactive [at 11.6 µM]	154% [at 11.5 µM]		
CC1(O)CCC2C(C3C1CCC3(C)O)C2(C)C (stereo unspecified)	inactive	inactive	inactive	inactive				
Cc1ccc2nc(NC(=O)CSc3nc4c(c(=O)n3-c3ccc(F)cc3)SCC4)sc2c1	inactive	inactive	inactive	inactive				
O=C(/C=C/C=C/c1ccc2c(c1)OCO2)N1CCCCC1	inactive	inactive	10.7 µM (active)	inactive				
CC(O)C(=O)/C=C/C=C/C(=O)OC1C=C2COC(=O)C2(O)C2(C)CCCC(C)(C)C12 (stereo unspecified)	inactive	inactive	inactive	inactive				
COC(=O)C1=CO[C@@H](O[C@@H]2O[C@H](CO)[C@@H](O)[C@H](O)[C@H]2O)[C@@H]2[C@@H](C)[C@@H](O)C(O)[C@H]12 (stereo partly specified)	inactive	inactive	inactive	inactive				
O=C(O)[C@H]1Cc2ccccc2CN1					inactive [at 6.45 µM]	-3.73% [at 6.41 µM]	inactive [at 4.49 µM]	3.24% [at 4.52 µM]
CCC(C)C(=O)O[C@H]1C[C@](C)(O)[C@]23OC(C)(C)[C@H](C[C@H](OC(=O)c4ccccc4)[C@]2(COC(C)=O)[C@H]1OC(=O)C(C)CC)[C@H]3OC(C)=O (stereo partly specified)	inactive	inactive	inactive	inactive				
COc1cn(-c2ccc(-n3cccn3)cc2F)nc(-c2ccnn2-c2ccccc2)c1=O	inactive	inactive	inactive	inactive				
O=C(/C=C/c1ccccc1)O[C@@H]1[C@@H](CO)O[C@@](CO)(O[C@H]2O[C@H](CO)[C@@H](O)[C@H](O)[C@H]2O)[C@H]1O	inactive	inactive	inactive	2.92 µM (active)				
C=C1CC2C3(C)C=CC(=O)OC(C)(C)C3CC(OC(C)=O)C2(C)C2C(=O)OC(C)C(=O)C12C (stereo unspecified)	inactive	inactive	inactive	inactive				
COC(=O)C1=CO[C@@H](O[C@@H]2O[C@H](CO)[C@@H](O)[C@H](O)[C@H]2O)/C(=C\CO)[C@@H]1CC(=O)OCCc1ccc(O)cc1	inactive	inactive	inactive	6.53 µM (active)				
CCOC(=O)COc1ccc2c(c1)C[C@@H](NC[C@H](O)c1cccc(Cl)c1)CC2	inactive	inactive	inactive	inactive				
COC(=O)C(CC1(O)c2ccccc2N2C(=O)C(C)(C)N(O)C21)n1cnc2ccccc2c1=O (stereo unspecified)	inactive	inactive	inactive	inactive				
CC(C)[C@@H](C(=O)O)N1Cc2c(cc(O)c3c2O[C@]2(C3)[C@H](C)CCC3C(C)(C)[C@H](O)[C@H](O)C[C@@]32C)C1=O (stereo partly specified)	inactive	inactive	inactive	inactive				
CC(=O)OC[C@]12[C@H](OC(C)=O)[C@H](OC(=O)c3ccccc3)[C@@H]3[C@@H](OC(C)=O)[C@]1(OC3(C)C)[C@H](C)C[C@H](OC(=O)c1ccccc1)[C@@H]2OC(=O)c1ccccc1	inactive	inactive	inactive	inactive				
Cc1ccc(-c2c(-c3nn(C)c4ncnc(N5CC[C@H](N6CCCCC6)C5)c34)cnn2C)cc1	inactive	inactive	inactive	inactive				
CC(C)(O)/C=C/C(=O)[C@](C)(O)[C@H]1[C@H](O)C[C@@]2(C)[C@@H]3CC=C4[C@@H](C=C(O[C@@H]5O[C@H](CO)[C@@H](O)[C@H](O)[C@H]5O)C(=O)C4(C)C)[C@]3(C)C(=O)C[C@]12C	inactive	inactive	inactive	inactive				
CC1=CC(=O)CC(C)(C)C1CCC(C)O[C@@H]1O[C@H](CO)[C@@H](O)[C@H](O)[C@H]1O (stereo partly specified)	inactive	inactive	inactive	9.27 µM (active)				
CC1CCC2C(C)(C)[C@H](O)CC[C@]2(C)C12Cc1c(O)cc3c(c1O2)CN(C(CCC(=O)O)C(=O)O)C3=O (stereo partly specified)	inactive	inactive	inactive	inactive				

— PubChem BioAssay (NCATS)
